Our source for the outcome values is PubChem BioAssay (Tox21).

Records with an inconclusive call do not appear. Active and inactive are the calls of the source. Calls follow the shape of the dose curve; as a rule, active = well fitted cell-killing curve with a large enough effect in the repeat runs; inconclusive = weak or mixed curves; inactive = flat fitted curve, though single readings scatter.

A short description of the experiment: qHTS assay to identify small molecule antagonists of the TGF-beta/Smad signaling pathway - cell viability counter screen (AID 1346824). Also: nearly all actives have a fitted effect of over 50% in size. The conditions noted are these: SBE-bla HEK293T viability, CellTiter-Glo luminescence; series mostly up to 76.8 µM. An excerpt:
U.S. Tox21 Program National Center for Advancing Translational Sciences [NCATS] NIH Chemical Genomics Center [NCGC] U.S. Environmental Protection Agency [EPA] National Institutes of Environmental Health Sciences [NIEHS] National Toxicology Program [NTP] U.S. Food and Drug Administration [FDA] Tox21 Assay Overview: Transforming growth factor beta (TGF-beta) superfamily consists of a large number of structurally related dimeric proteins that act as hormones or local mediators in regulating a wide range of biological functions. This superfamily includes TGF-betas themselves, the bone morphogenetic proteins (BMPs) and the activins. These ligands induce oligomerization of serine/threonine receptor kinases and phosphorylate the cytoplasmic signaling molecules of Smad protein family. CellSensor SBE-bla HEK 293T cell line (Life Technologies, Carlsbad, CA), responsive to TGF-beta was used to screen Tox21 10K compound library for identification of agonists/antagonists of the Smad signaling pathway. This cell line contains a beta-lactamase reporter gene under control of the Smad binding element (SBE) stably integrated into HEK 293T cells. Also cytotoxicity of the compounds was tested in parallel by measuring the cell viability using CellTiter-Glo assay system in the same wells.
Tox21 Assay Protocol Summary: SBE-bla HEK 293T cells were dispensed at 4,000/well in 5 uL of assay medium into black wall/clear-bottom 1536-well plates using a Multidrop Combi (ThermoFisher Scientific, Waltham, MA) dispenser. After the assay plates were incubated at 37 C and 5% CO2 for an overnight, 23 nL of compounds dissolved in DMSO, positive controls or DMSO only was transferred to the assay plate by a Pintool station (Kalypsys, San Diego, CA). Compound transfer was followed by the addition of 1 uL of 0.25 ng/mL TGF-beta1 or assay buffer using two separate tips of Flying Reagent Dispenser (FRD, Aurora Discovery, San Diego, CA). The assay plates were incubated at 37 C and 5% CO2 for 5 hr. One uL of LiveBLAzer B/G FRET substrate (Life Technologies) was added using a Flying Reagent Dispenser (FRD, Aurora Discovery, San Diego, CA) and the plates were incubated at room temperature for 2 hr. Fluorescence intensity (405 nm excitation, 460 nm and 530 nm emissions) was measured using an Envision plate reader (PerkinElmer, Shelton, CT). For cytotoxicity read, 4 uL of CellTiter-Glo reagent (Promega Corporation, Madison, WI) was added to each well of the assay plates using FRD. After 30 min incubation at room temperature, the luminescence intensity was measured using ViewLux plate reader (PerkinElmer).
On the technique in general: Quantitative high-throughput screening tests each substance at several concentrations.
Turning to `COP(=O)(OC)O/C(C)=C/C(=O)N(C)C`, the compound was classed as inactive.

`CCN[C@@H](C)Cc1ccccc1`: the result was inactive. With `CC[C@H](N)c1ccccc1` the entry was “inactive”. The value for `CC1=C2[C@H]3OC(=O)[C@@H](C)[C@@H]3CC[C@@]2(C)C=CC1=O` was “inactive”; that for `O=P(O)(O)CN(CP(=O)(O)O)CP(=O)(O)O` was “inactive”. For `N#CN=C1SCCN1Cc1ccc(Cl)nc1`, the compound was called inactive. The value for `C#CC(C)(C)O` was “inactive”; that for `C=CC1(C)OC(=O)N(c2cc(Cl)cc(Cl)c2)C1=O` (stereo not given) was “inactive”; that for `CCC(C)C(C)(COC(N)=O)COC(N)=O` (stereo not given) was “inactive”.

In the case of `O=C(NC(O)C(Cl)(Cl)Cl)NC(O)C(Cl)(Cl)Cl` (stereo not given), the outcome was inactive. The value for `CCOC1Oc2ccc(OS(C)(=O)=O)cc2C1(C)C` (stereo not given) was “inactive”; that for `CCOP(=S)(OCC)SCCl` was “inactive”; that for `CCCCCCCC(=O)Cl` was “inactive”. The value for `CCCCCCC1CCOC1=O` (stereo not given) was “inactive”; that for `CCC(C(N)=O)N1CCCC1=O` (stereo not given) was “inactive”. The value for `CN(C)C(=O)Oc1cc(OC(=O)N(C)C)cc(C(O)CNC(C)(C)C)c1` (stereo not given) was “inactive”. For `ClCCCCCCCl`, the compound was called inactive. The value for `CCCN1CCC[C@@H]2Cc3nc(N)ncc3C[C@H]21` was “inactive”; that for `O=c1[nH]c2ccccc2n1C1CCNCC1` was “inactive”; that for `CCCC[N+](=O)[O-]` was “inactive”.

With `CC(C)(C)c1cc(O)ccc1O`, the call was inactive. The value for `CCOP(=O)(CN(CCO)CCO)OCC` was “inactive”. With `C[C@H](N)C(=O)c1ccccc1` the entry was “inactive”; with `O=C(Cl)OCc1ccccc1`, “inactive”; with `Oc1ccc(Cc2ccc(O)cc2)cc1`, “inactive”.

Consider `O=P(O)(O)c1ccccc1`, for which the compound was classed as inactive. With `CC[C@H](O)C(C[C@H](C)N(C)C)(c1ccccc1)c1ccccc1` the entry was “inactive”.

For the compound `CON(C)C(=O)Nc1ccc(Br)cc1`, the compound was classed as inactive. The value for `Cc1cccc2sc3nncn3c12` was “inactive”. The value for `CC(C)(C)NC[C@H](O)c1ccc(O)cc1Cl` was “inactive”; that for `CCC1(c2ccccc2)CCC(=O)NC1=O` (stereo not given) was “inactive”. The value for `C=CCN1CC[C@]23CCCC[C@H]2[C@H]1Cc1ccc(O)cc13` was “inactive”. As to `O=C1C2CC=CCC2C(=O)N1SC(Cl)(Cl)Cl` (stereo not given), the compound was called inactive.

For the compound `CC(C)C(C)(N)C#N` (stereo not given), the compound was called inactive. With `COc1cccc(C=O)c1` the entry was “inactive”; with `O=C(Cl)/C=C/C(=O)Cl`, “inactive”; with `CCC1(c2ccccc2)C(=O)N(COC)C(=O)N(COC)C1=O`, “inactive”.

For `CCCCCCCCBr`, the outcome was inactive. Regarding `ClCCN1CCCC1`, the outcome was inactive. The value for `CCN[C@H](C)Cc1cccc(C(F)(F)F)c1` was “inactive”.
